# PMC10812921, “Transcriptional Coactivator BOB1 (OBF1, OCA-B) Modulates the Specificity of DNA Recognition by the POU-Domain Factors OCT1 and OCT2 in a Monomeric Configuration”
# Target: POU1 (OCT1 POU domain) (human, UniProt P14859 260-458)
# Test: EMSA-SELEX-seq; no BOB1; 20 mM Tris-HCl pH 7.6, 140 mM NaCl, 10% glycerol, 0.5 mM EDTA, 0.05% Triton X-100, 0.1 mg/mL BSA, 0.1 mg/mL poly(dI-dC), 5 mM DTT, room temperature, 20 min; high values mean tight binding
# Details: protein: recombinant; dsDNA, one strand shown
# Outline: (§1)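 With or without 28 ng coactivator protein, 30 ng of tagged POU-domain protein was combined with 300 ng of a PCR-amplified double-stranded random 35-nt library in 20 μL Tris–HCl pH 7.6 binding buffer for 20 min at RT. The protein came from E. coli BL21 and had been purified under denaturing conditions and renatured. Four rounds of cutting complex bands from native 6% PAGE, elution and PCR amplification preceded Illumina sequencing. The binding preference figure is the percentage of sequenced 8-mers matching a motif pattern.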
# POU1 (OCT1 POU domain), sequence (P14859 260-458): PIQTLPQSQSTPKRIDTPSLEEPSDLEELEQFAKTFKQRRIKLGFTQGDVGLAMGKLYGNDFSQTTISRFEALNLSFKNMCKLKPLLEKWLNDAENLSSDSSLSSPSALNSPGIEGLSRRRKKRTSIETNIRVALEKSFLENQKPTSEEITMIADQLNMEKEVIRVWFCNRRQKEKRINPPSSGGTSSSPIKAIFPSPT
row,Sequence,binding signal
1,AGCGGAAC,0.0183 % of ANNNNAAN 8-mers
2,ATGTTAAC,0.0645 % of ANNNNAAN 8-mers
3,AGTGTAAA,0.0576 % of ANNNNAAN 8-mers
4,AGCTGAAA,0.0267 % of ANNNNAAN 8-mers
5,AATCGAAC,0.0366 % of ANNNNAAN 8-mers
6,AGCTAAAT,0.0652 % of ANNNNAAN 8-mers
7,AGACTAAC,0.0153 % of ANNNNAAN 8-mers
8,AAAGCAAT,0.05 % of ANNNNAAN 8-mers
9,ATTCAAAG,0.281 % of ANNNNAAN 8-mers
10,ATGTGAAA,0.0671 % of ANNNNAAN 8-mers
11,AAAAAAAT,0.13 % of ANNNNAAN 8-mers
12,AGACTAAG,0.0278 % of ANNNNAAN 8-mers
13,ACGTTAAC,0.024 % of ANNNNAAN 8-mers
14,ATTTGAAG,0.0713 % of ANNNNAAN 8-mers
15,AAGCGAAT,0.0538 % of ANNNNAAN 8-mers
16,AGTGAAAG,0.0469 % of ANNNNAAN 8-mers
17,ATAGCAAA,0.0744 % of ANNNNAAN 8-mers
18,AGATGAAG,0.0328 % of ANNNNAAN 8-mers
19,ATACCAAT,0.0465 % of ANNNNAAN 8-mers
20,AGGGTAAG,0.0503 % of ANNNNAAN 8-mers

row,Sequence,binding signal
1,AATATAAA,0.156 % of ANNNNAAN 8-mers
2,ATCCCAAC,0.0137 % of ANNNNAAN 8-mers
3,AGAGCAAA,0.0374 % of ANNNNAAN 8-mers
4,ACGTCAAC,0.013 % of ANNNNAAN 8-mers
5,ACGAGAAG,0.0217 % of ANNNNAAN 8-mers
6,AGTACAAT,0.0416 % of ANNNNAAN 8-mers
7,ATTTTAAA,0.198 % of ANNNNAAN 8-mers
8,AAACGAAA,0.0568 % of ANNNNAAN 8-mers
9,AATATAAT,0.213 % of ANNNNAAN 8-mers
10,AGTATAAA,0.0744 % of ANNNNAAN 8-mers
11,AATGCAAA,1.36 % of ANNNNAAN 8-mers
12,AGCATAAC,0.082 % of ANNNNAAN 8-mers
13,ACCACAAT,0.0179 % of ANNNNAAN 8-mers
14,ACCGAAAA,0.0248 % of ANNNNAAN 8-mers
15,AAGTAAAA,0.108 % of ANNNNAAN 8-mers
16,AACCAAAC,0.0248 % of ANNNNAAN 8-mers
17,ACTGAAAA,0.0313 % of ANNNNAAN 8-mers
18,AGCCAAAG,0.0286 % of ANNNNAAN 8-mers
19,AAATCAAG,0.098 % of ANNNNAAN 8-mers

# Target: T1, POU2 (OCT2 POU domain) (human, UniProt P09086 175-386)
# T1 sequence: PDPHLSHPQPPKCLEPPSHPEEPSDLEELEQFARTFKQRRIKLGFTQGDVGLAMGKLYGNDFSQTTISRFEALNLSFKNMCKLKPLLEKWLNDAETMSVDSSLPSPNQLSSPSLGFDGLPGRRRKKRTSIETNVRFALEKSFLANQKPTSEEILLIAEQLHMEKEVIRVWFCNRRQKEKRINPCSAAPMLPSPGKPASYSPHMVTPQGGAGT
# Test: as above
# Details: protein: recombinant; dsDNA, one strand shown
# Outline: as §1
row,Sequence,binding signal
1,AGCGGAAC,0.0224 % of ANNNNAAN 8-mers
2,ATGTTAAC,0.0938 % of ANNNNAAN 8-mers
3,AGTGTAAA,0.0667 % of ANNNNAAN 8-mers
4,AGCTGAAA,0.0293 % of ANNNNAAN 8-mers
5,AATCGAAC,0.0334 % of ANNNNAAN 8-mers
6,AGCTAAAT,0.0633 % of ANNNNAAN 8-mers
7,AGACTAAC,0.0207 % of ANNNNAAN 8-mers
8,AAAGCAAT,0.0455 % of ANNNNAAN 8-mers
9,ATTCAAAG,0.201 % of ANNNNAAN 8-mers
10,ATGTGAAA,0.0748 % of ANNNNAAN 8-mers
11,AAAAAAAT,0.12 % of ANNNNAAN 8-mers
12,AGACTAAG,0.0328 % of ANNNNAAN 8-mers
13,ACGTTAAC,0.0316 % of ANNNNAAN 8-mers
14,ATTTGAAG,0.0604 % of ANNNNAAN 8-mers
15,AAGCGAAT,0.0541 % of ANNNNAAN 8-mers
16,AGTGAAAG,0.0409 % of ANNNNAAN 8-mers
17,ATAGCAAA,0.0552 % of ANNNNAAN 8-mers
18,AGATGAAG,0.0368 % of ANNNNAAN 8-mers
19,ATACCAAT,0.0518 % of ANNNNAAN 8-mers
20,AGGGTAAG,0.0541 % of ANNNNAAN 8-mers

row,Sequence,binding signal
1,AATATAAA,0.178 % of ANNNNAAN 8-mers
2,ATCCCAAC,0.0213 % of ANNNNAAN 8-mers
3,AGAGCAAA,0.0293 % of ANNNNAAN 8-mers
4,ACGTCAAC,0.0173 % of ANNNNAAN 8-mers
5,ACGAGAAG,0.0288 % of ANNNNAAN 8-mers
6,AGTACAAT,0.0426 % of ANNNNAAN 8-mers
7,ATTTTAAA,0.204 % of ANNNNAAN 8-mers
8,AAACGAAA,0.0558 % of ANNNNAAN 8-mers
9,AATATAAT,0.286 % of ANNNNAAN 8-mers
10,AGTATAAA,0.08 % of ANNNNAAN 8-mers
11,AATGCAAA,1.1 % of ANNNNAAN 8-mers
12,AGCATAAC,0.099 % of ANNNNAAN 8-mers
13,ACCACAAT,0.0178 % of ANNNNAAN 8-mers
14,ACCGAAAA,0.0322 % of ANNNNAAN 8-mers
15,AAGTAAAA,0.0967 % of ANNNNAAN 8-mers
16,AACCAAAC,0.0236 % of ANNNNAAN 8-mers
17,ACTGAAAA,0.0363 % of ANNNNAAN 8-mers
18,AGCCAAAG,0.0219 % of ANNNNAAN 8-mers
19,AAATCAAG,0.0926 % of ANNNNAAN 8-mers
